# ± gives the standard deviation of the averaged measurements. In all, about 33,000 sequences were measured (“E-score (rank enrichment, -0.5 to 0.5)”: median about -0.0028, highest 2% from about 0.23 on). For the sample, the highest values were picked, then their nearest neighbours and some sequences at random.
# Tested on: 2Sb-muMax20 (muMax20 with two 1,3-bis(methyl)benzene Cys staples, A13C/A17C and Q88C/A92C, C-terminal Lys)
# Assay: PBM 8-mer E-score (E-score (rank enrichment, -0.5 to 0.5)); higher = stronger preferential binding
# Experimental: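 Protein binding microarray (universal PBM chip covering all 10-mers in fixed probe flanks) with chemically synthesized human Max(13-93) bHLH-LZ analogs (not full-length Max) bearing noncanonical residues (hArg, Tha, Aib, Nle at 65) and aromatic Cys staples. Read-out per 8-mer (and its reverse complement): E-score (rank-based enrichment, -0.5 to 0.5) and Z-score of median probe intensity.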
row,Sequence,PBM 8-mer E-score
1,GATTAAGA,0.129 ± 0.0066
2,CACCCCTG,0.0699 ± 0.055
3,AGTATTTA,0.195 ± 0.012
4,CGTGGAAG,0.0947 ± 0.13
5,AACAAAAA,0.0552 ± 0.028
6,ACCCAAGC,-0.0166 ± 0.044
7,ACTTTATC,0.00955 ± 0.014
8,ACTACCCC,0.214 ± 0.047
9,ACATATAG,0.131 ± 0.031
10,AAGACCCA,0.042 ± 0.021
11,AATTGGGG,0.317 ± 0.0083
12,ACGTGGAC,0.15 ± 0.054
13,CACGTGAG,0.186 ± 0.016
14,ACCCCAAG,0.271 ± 0.016
15,CACCCCAA,0.292 ± 0.059
16,ACGCCACA,0.113 ± 0.019
17,GCTGTATA,0.218 ± 0.05
18,ACGAGACG,0.0104 ± 0.13
19,GCCTGAGC,-0.218 ± 0.037
20,GCAGGTGA,-0.000525 ± 0.049
21,GATTAATA,0.258 ± 0.041
22,ATTATAAT,0.141 ± 0.034
23,ACCGAGAG,-0.0606 ± 0.0036
24,TACCGAGA,-0.0899 ± 0.043
25,CGATCAGA,-0.199 ± 0.015

row,Sequence,PBM 8-mer E-score
1,CATATGCG,0.192 ± 0.0076
2,ATATCCCG,0.0587 ± 0.04
3,ATTGATCA,0.0679 ± 0.039
4,CCGATTGA,-0.00849 ± 0.0099
5,ATGAGGCA,0.0329 ± 0.044
6,CGGATGTA,-0.172 ± 0.005
7,ATCACGTC,0.0586 ± 0.042
8,CTTGTTTC,0.169 ± 0.026
9,GACACATA,0.0252 ± 0.086
10,TCGCGTCA,-0.0876 ± 0.026
11,ATGTAGTA,0.268 ± 0.012
12,GCTAGAAC,-0.0972 ± 0.085
13,CTCCCACC,0.27 ± 0.025
14,GGTATATA,0.235 ± 0.013
15,GTTGGGGA,0.166 ± 0.092
16,GACGGAAC,-0.127 ± 0.049
17,GCTGCAAA,-0.0134 ± 0.061
18,ACTTGCGA,0.141 ± 0.053
19,AATACGCA,0.251 ± 0.0039
20,ATAAATAT,0.239 ± 0.042
21,CACATTTC,0.141 ± 0.013
22,AATACTCA,0.102 ± 0.013
23,CATGCATG,0.349 ± 0.03
24,ACCCATCA,0.114 ± 0.044
25,ACATATCA,0.2689 ± 0.00057

row,Sequence,PBM 8-mer E-score
1,CAAGATAA,0.253 ± 0.025
2,GCACGTTA,0.1 ± 0.012
3,GACTTCAA,0.15 ± 0.0026
4,ATAGCAAA,0.1715 ± 0.0012
5,TAACACAA,0.232 ± 0.058
6,AAAACAGC,0.13 ± 0.037
7,ATGGGGCG,0.305 ± 0.011
8,ACTCCCCC,-0.192 ± 0.053
9,CGATACGA,-0.06 ± 0.12
10,ATATAACG,0.288 ± 0.0086
11,CAAGGCAA,0.0983 ± 0.056
12,CCACGTGA,0.377 ± 0.034
13,TAACCGTA,0.179 ± 0.033
14,GGACGTGA,-0.108 ± 0.045
15,AAGATCTG,0.0847 ± 0.069
16,ACCCCATG,0.253 ± 0.019
17,ATTTTACG,0.126 ± 0.054
18,ACCGCATA,0.0507 ± 0.032
19,ATAAGAAC,0.239 ± 0.022
20,CAACACCC,0.252 ± 0.0077
21,CAATAAAC,0.0373 ± 0.052
22,AAATACAA,0.0975 ± 0.074
23,CCTGTTAA,0.0396 ± 0.043
24,AAACACGA,0.14 ± 0.053
25,CATTGGGA,-0.021 ± 0.0046

row,Sequence,PBM 8-mer E-score
1,CTAAAGTA,-0.0474 ± 0.011
2,AAAGGGCT,0.0103 ± 0.021
3,TAAGTGCA,0.243 ± 0.008
4,GCCGTCAA,-0.0475 ± 0.027
5,GCGTGTTA,0.0351 ± 0.018
6,TACAGAAA,0.256 ± 0.021
7,CAAGGGGA,0.24 ± 0.015
8,AAAGCGGA,0.0459 ± 0.0043
9,ACAACCAC,0.076 ± 0.093
10,ACATAATA,0.302 ± 0.0096
11,ACACGTGG,0.416 ± 0.0009
12,CTATGGTC,-0.0714 ± 0.011
13,GCATATGA,0.174 ± 0.045
14,GTTTACGA,0.233 ± 0.0029
15,CATTAATA,0.148 ± 0.024
16,TACGTACA,0.198 ± 0.0031
17,GGCCCGCC,-0.185 ± 0.11
18,AACTTGGG,0.304 ± 0.015
19,CACACTGA,-0.0965 ± 0.055
20,AATGCATA,0.155 ± 0.01
21,CTGTACAA,0.0289 ± 0.12
22,GACATACC,-0.168 ± 0.044
23,CCAATTAC,0.238 ± 0.015
24,AAACACGC,0.0985 ± 0.012
25,GATTGTAC,0.051 ± 0.031

row,Sequence,PBM 8-mer E-score
1,ATATGAAA,0.268 ± 0.017
2,ACCCGCCG,0.0869 ± 0.081
3,GGGATCCA,-0.0748 ± 0.046
4,CCTTACTC,0.123 ± 0.032
5,ATGGGATA,0.145 ± 0.0055
6,CTATATAC,0.214 ± 0.027
7,AGCATTAA,0.245 ± 0.037
8,ATAAAGCG,0.0637 ± 0.015
9,ACTTCAAA,-0.125 ± 0.065
10,GTGCAATA,0.118 ± 0.07
11,GGGACCGA,-0.24 ± 0.04
12,ACTTAGAA,-0.02 ± 0.04
13,GCCACCCA,-0.0786 ± 0.049
14,GGGGTTGA,0.138 ± 0.03
15,ATCAGCTA,0.00813 ± 0.027
16,ACACGCGG,0.145 ± 0.026
17,ACATACAG,0.188 ± 0.014
18,CCACCTTC,0.0963 ± 0.024
19,CACACTAG,0.0294 ± 0.013
20,TCCTGCGA,-0.0443 ± 0.016
21,CATGTCGA,-0.00545 ± 0.041
22,AACATATA,0.237 ± 0.031
23,ATATCCCC,0.339 ± 0.025
24,ACCATAAC,0.1 ± 0.012
25,ACAACCCC,0.237 ± 0.088

row,Sequence,PBM 8-mer E-score
1,CACCTGCG,-0.168 ± 0.017
2,ACGTGTGG,0.151 ± 0.034
3,AAGCAATT,0.187 ± 0.017
4,ACCGTCAG,-0.115 ± 0.051
5,CCAGTGGC,-0.0927 ± 0.044
6,AATAATAC,0.0444 ± 0.028
7,AGCTAAAA,-0.0318 ± 0.011
8,CGTCCACG,-0.0278 ± 0.092
9,CATCTTGA,-0.0488 ± 0.041
10,ATGGCCAG,0.113 ± 0.0052
11,ACCCCGCC,0.318 ± 0.056
12,ACTTACCC,0.166 ± 0.053
13,ACTCCCCG,0.168 ± 0.015
14,ACGATCTG,-0.0575 ± 0.048
15,CGTACAAG,-0.0151 ± 0.087
16,AAAGCAAG,0.167 ± 0.024
17,AGTGTGCA,0.127 ± 0.052
18,CACAGCAC,-0.0272 ± 0.038
19,CGCATTAA,0.0701 ± 0.0015
20,CACCTCAA,-0.0623 ± 0.06
21,ATATCACA,0.112 ± 0.039
22,ATGAAATA,0.169 ± 0.024
23,AGGTAGCG,-0.0415 ± 0.0036
24,CCAACGCG,-0.0237 ± 0.021
25,ATAGTGCG,0.0132 ± 0.011

row,Sequence,PBM 8-mer E-score
1,CAGTATAC,0.0863 ± 0.1
2,CGTTTAGC,0.00586 ± 0.16
3,CCACGTGC,0.376 ± 0.054
4,CTCTAATA,0.0986 ± 0.022
5,CTCTTAAG,-0.0478 ± 0.022
6,AACATACT,0.1 ± 0.032
7,ACCCCGAT,0.136 ± 0.042
8,ATTACACG,0.0209 ± 0.026
9,CGCCCCGC,0.072 ± 0.059
10,AGGCACAG,-0.103 ± 0.026
11,AATTTATA,0.248 ± 0.02
12,GCCCCCCC,-0.18 ± 0.13
13,CCCCGTCA,0.0912 ± 0.04
14,CCAGGGGG,-0.31 ± 0.076
15,AATTGGAG,0.0796 ± 0.067
16,ACGCTGAC,-0.0415 ± 0.018
17,CTAGTAAA,0.11 ± 0.069
18,AATTTGTA,0.0698 ± 0.0044
19,CGTACCCA,0.0446 ± 0.097
20,CGGCGGGC,-0.184 ± 0.073
21,AATCACAA,0.166 ± 0.021
22,CCTGTATA,0.109 ± 0.011
23,AATCCCCT,0.2795 ± 0.0021

# Source: the supplement of paper PMC12636033
